Results published in PubChem BioAssay.
Records with an inconclusive call do not appear. The source made the active and inactive calls.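 How the source made its calls, unless noted: active means viability at or below 27.92% in each of two runs, the all-compound median minus 4 SD; inconclusive means no clear call, values can overlap the other calls; inactive means the rest.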

Legend:
[1] = reducers of endogenous Her2 protein level, primary screen, SKBR3 breast tumor cells, AlphaScreen, ATP viability (AID 461;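 active means Her2 level under about 52% in both replicate screens, with viability over 70% of control, limit read from the data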;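 on Her2 level: lower value means less Her2 protein in the cells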;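 on viability: percent of carrier control wells set as 100% viability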); conditions: 18-24 h, measured here: SKBR3 viability, ATP luminescence, at 10 µM
[2] = biological target: Receptor tyrosine-protein kinase erbB-2 (Homo sapiens) (UniProt P04626); assay: as above; conditions: 18-24 h, at 10 µM, stronger effect = lower value
Sequence of Receptor tyrosine-protein kinase erbB-2 (Homo sapiens) (P04626 whole entry, looked up): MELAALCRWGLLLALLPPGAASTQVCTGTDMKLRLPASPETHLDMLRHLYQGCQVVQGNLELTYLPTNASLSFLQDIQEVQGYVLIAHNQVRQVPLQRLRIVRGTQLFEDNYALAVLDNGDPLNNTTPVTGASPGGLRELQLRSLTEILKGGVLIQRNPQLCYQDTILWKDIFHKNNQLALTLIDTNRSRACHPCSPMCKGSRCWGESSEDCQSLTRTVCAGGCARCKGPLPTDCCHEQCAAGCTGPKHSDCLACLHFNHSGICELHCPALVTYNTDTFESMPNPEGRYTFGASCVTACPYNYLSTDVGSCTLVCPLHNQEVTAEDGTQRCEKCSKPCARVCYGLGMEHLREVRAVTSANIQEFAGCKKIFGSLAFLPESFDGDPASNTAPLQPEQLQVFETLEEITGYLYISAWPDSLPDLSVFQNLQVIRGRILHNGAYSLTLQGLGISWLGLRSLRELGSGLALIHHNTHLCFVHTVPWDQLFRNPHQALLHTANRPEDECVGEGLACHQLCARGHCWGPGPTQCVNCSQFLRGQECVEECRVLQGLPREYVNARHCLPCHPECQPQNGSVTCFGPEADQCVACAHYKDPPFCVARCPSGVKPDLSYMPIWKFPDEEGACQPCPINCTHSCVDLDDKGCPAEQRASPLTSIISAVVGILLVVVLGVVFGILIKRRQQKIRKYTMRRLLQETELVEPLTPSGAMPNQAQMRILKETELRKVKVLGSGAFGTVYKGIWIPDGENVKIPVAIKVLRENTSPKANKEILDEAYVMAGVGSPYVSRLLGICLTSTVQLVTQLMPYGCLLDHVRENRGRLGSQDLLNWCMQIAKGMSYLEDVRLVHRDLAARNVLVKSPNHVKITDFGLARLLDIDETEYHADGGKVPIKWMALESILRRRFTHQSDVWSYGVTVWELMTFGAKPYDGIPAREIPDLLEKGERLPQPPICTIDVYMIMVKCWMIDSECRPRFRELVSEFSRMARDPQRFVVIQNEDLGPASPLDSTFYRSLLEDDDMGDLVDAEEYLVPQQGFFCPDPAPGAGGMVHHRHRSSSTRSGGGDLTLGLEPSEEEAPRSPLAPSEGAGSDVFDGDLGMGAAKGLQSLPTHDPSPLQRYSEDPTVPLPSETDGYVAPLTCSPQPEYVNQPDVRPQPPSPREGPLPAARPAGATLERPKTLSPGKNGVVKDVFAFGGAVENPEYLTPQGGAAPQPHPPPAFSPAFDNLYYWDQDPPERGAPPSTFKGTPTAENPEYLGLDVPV

[3] = SK-BR-3 cell growth inhibitors, pilot screen, 24 h, human (AID 572;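 active means viability at or below 10% of carrier control in both of two separate runs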;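 further: compound exposure lasted between 18 and 24 h rather than exactly 24 h; 100% = carrier-treated control wells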); conditions: SK-BR-3 viability, CellTiter-Glo luminescence, at 10 µM, stronger effect = lower value
[4] = HUVEC growth inhibition – cell-based, human, primary screen (AID 575;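 active means viability at or below 30% in both replicate assays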;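 further: 100% = median of untreated cell wells with 0.1% DMSO on each plate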); conditions: HUVEC proliferation, CellTiter-Glo luminescence, 72 h; at 10 µM; stronger effect = lower value
[5] = growth inhibitors of H69AR lung tumor, primary screen, human, duplicate replicates (AID 580;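 active means viability at or under a set limit in both replicates, limit being median viability minus 3 SD, cut at about 48% in these data, passing the limit was not always enough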;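 further: 100% = mean luminescence of untreated wells and 0% = no signal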); conditions: H69AR lung tumor cells viability, ATP luminescence, 72 h; at 10 µM; stronger effect = lower value
[6] = reversal of MRP1-mediated doxorubicin resistance, pilot screen, H69AR cells, doxorubicin co-treatment (AID 601;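 active means viability loss from added drug above about 55%, and viability with drug at most 40%, in both replicates, limit read from the data, passing the limit was not always enough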); conditions: CellTiter-Glo, 72 h, at 10 µM; for differential viability (reversal): stronger effect = higher value
[7] = 384-well plate pilot, post-Golgi transport modulator project, inhibition of yeast transport mutant growth (AID 636; in the data active means inhibition above about 31%); conditions: absorbance 615 nm, about 18 h, stronger effect = higher value
[8] = growth suppression of yeast trafficking mutant, preliminary HTS, modulators of trafficking downstream of Golgi apparatus project, 1536-format plate, OD 615 nm (AID 637; in the data active means inhibition above about 30%); conditions: yeast transport mutant growth, absorbance 615 nm, 18 h; stronger effect = higher value
[9] = OD615 S. cerevisiae growth inhibition, permissive medium, pilot counter-assay, permissive growth control for S. cerevisiae lifespan shortening project (AID 705;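 active means growth inhibition above 25% in both replicates, a cutoff set 3 SD above the mean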); conditions: OD615, 24 h, at 10 µM, stronger effect = higher value
[10] = Restrictive medium S. cerevisiae growth inhibition, OD615, pilot screen of yeast lifespan reduction project, restrictive growth control (AID 706;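 active means growth inhibition above a set limit, 3 SD over mean compound inhibition, in both replicates, cut at about 43% in these data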;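 further: modified DeaD lifespan yeast strain shifted to restrictive glucose medium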); conditions: OD615, 48 h, at 10 µM, stronger effect = higher value
[11] = viability gain of MRP-1-high H69AR cells under doxorubicin, pilot screen, MRP-1 activator project, CellTiter-Glo, duplicate (AID 807;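 active means viability increase at or above a cutoff of the median across tested compounds plus 3 SD, cut at about 8.5% in these data, passing the limit was not always enough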;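 further: compound pretreatment 18-22 h then 72 h combined with doxorubicin; 0% = doxorubicin alone and 100% = vehicle without doxorubicin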); conditions: H69AR viability with doxorubicin, CellTiter-Glo luminescence; at 10 µM; stronger effect = higher value
[12] = growth suppression of beta-catenin knockout HCT116, pilot screen, human colon tumor cells (AID 823;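 active means cell viability at or below a set limit in both duplicate runs, the limit being the all-compound median minus 4 SD, cut at about 23% in these data, passing the limit was not always enough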;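 further: 0% = wells killed by 20 µM Hyamine and 100% = untreated DMSO cell wells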); conditions: CellTiter-Glo, 60 h, at 10 µM, stronger effect = lower value
[13] = growth suppression of PTEN-deleted HCT116, pilot screen, cell-based, HCT116 clonal line, CellTiter-Glo (AID 824); conditions: 60 h, at 10 µM, stronger effect = lower value;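 further: 0% = 20 µM Hyamine control and 100% = vehicle cell control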
[14] = inhibitors of the yeast RAM network, pilot screen, dse1pr::URA3 reporter, 5-FOA selection (AID 869;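 active means inhibition over a set limit, the all-compound mean plus 3 SD, in both replicate runs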;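 further: 0% = DMSO wells with no growth and 100% = 10 µM 1-NA-PP1 with full growth; RAM network block rescues cells from 5-FOA so hits raise OD615 growth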); conditions: S. cerevisiae dse1pr::URA3 5-FOA growth, OD615, 2 d; at 10 µM; stronger effect = higher value; strain carries analog-sensitive mutant Cbk1 kinase
[15] = RAM signaling pathway blockade in yeast – S. cerevisiae, Pdr1DBD-CYC8 efflux-inhibited sensitized strain, primary screen (AID 1298;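 active means RAM network inhibition above 8.4% in each of two replicates, 3 SD over the compound average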;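 further: 0% = DMSO untreated cells without growth and 100% = 10 µM 1-NA-PP1 full growth; higher means more yeast growth rescued from 5-FOA killing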); conditions: S. cerevisiae cbk1-as DSE1-URA3 strain, 5-FOA growth OD615, 2 d; at 50 µM; stronger effect = higher value
[16] = H69AR cells + 2 uM doxorubicin, measured here: viability with 2 uM doxorubicin, stronger effect = lower value
[17] = H69AR cells, compound alone cytotoxicity

Cn1cc(Cl)c(C(=O)N(Cc2ccccc2)c2ccccn2)n1
inactive: Her2 level [2] 116% | viability [3] 98% | viability [4] 101% | viability [5] 92.2% | differential viability (reversal) ([6]; H69AR cells + 2 uM doxorubicin) -1.01% | inhibition [7] 1.33% | inhibition [8] 2.33% | growth inhibition [9] -8.19% | growth inhibition [10] -1.84% | viability increase [11] -0.96% | viability [12] 93.3% | viability [13] 94.7% | inhibition [14] 1.62% | RAM network inhibition [15] 7.22%
93.2%: viability [6, 16]
92.2%: viability [6, 17]
98%: viability [1]

COc1cccc(NC(=O)c2nc3nc(C)cc(C(F)F)n3n2)c1
inactive: Her2 level [2] 106% | viability [3] 100% | viability [4] 93.9% | viability [5] 84% | differential viability (reversal) ([6]; H69AR cells + 2 uM doxorubicin) -2.74% | inhibition [7] 1.47% | inhibition [8] 4.5% | growth inhibition [9] -11.3% | growth inhibition [10] -11.1% | viability increase [11] 1.69% | viability [12] 107% | viability [13] 101% | inhibition [14] 0.62% | RAM network inhibition [15] -0.33%
86.8%: viability [6, 16]
100%: viability [1]
84%: viability [6, 17]

CCC(=O)N1CCN(c2nc(-c3ccccc3)c3c(c2C#N)CCCC3)CC1
84%: viability [6, 16]
105%: viability [1]
156%: viability [6, 17]
inactive: Her2 level [2] 93% | viability [3] 105% | viability [4] 97.2% | viability [5] 156% | differential viability (reversal) ([6]; H69AR cells + 2 uM doxorubicin) 72.2% | inhibition [7] -8.24% | inhibition [8] 4.59% | growth inhibition [9] -2.54% | growth inhibition [10] -4.34% | viability increase [11] -5.2% | viability [12] 75.8% | viability [13] 73.1% | inhibition [14] 0.35% | RAM network inhibition [15] 2.27%

c1ccc2c(c1)Cc1cc(CN3CCOCC3)ccc1-2
89.3%: viability [6, 17]
92.1%: viability [6, 16]
inactive: Her2 level [2] 100% | viability [3] 85% | viability [4] 99.7% | viability [5] 89.3% | differential viability (reversal) ([6]; H69AR cells + 2 uM doxorubicin) -2.81% | inhibition [7] 2.34% | inhibition [8] -1.15% | growth inhibition [9] -14.7% | growth inhibition [10] -4.66% | viability increase [11] 0.12% | viability [12] 92.3% | viability [13] 97.5% | inhibition [14] 1.01% | RAM network inhibition [15] 0.21%
85%: viability [1]

CC1=C(C(N)=O)C(c2ccccn2)n2nc(-c3ccccc3Cl)nc2N1 (stereo not given)
inactive: Her2 level [2] 114% | viability [3] 98% | viability [4] 103% | viability [5] 91.6% | differential viability (reversal) ([6]; H69AR cells + 2 uM doxorubicin) 6.15% | inhibition [7] -2% | inhibition [8] -4.17% | growth inhibition [9] -13.8% | growth inhibition [10] -3.02% | viability increase [11] -2.25% | viability [12] 101% | viability [13] 91.7% | inhibition [14] 1% | RAM network inhibition [15] 3.22%
91.6%: viability [6, 17]
85.4%: viability [6, 16]
98%: viability [1]

Cc1ccc2cc(CCNC(=O)C(C)C)c(=O)[nH]c2c1C
99%: viability [6, 17]
87.5%: viability [1]
inactive: Her2 level [2] 102% | viability [3] 87.5% | viability [4] 99.4% | viability [5] 99% | differential viability (reversal) ([6]; H69AR cells + 2 uM doxorubicin) 6.72% | inhibition [7] -4.8% | inhibition [8] -1% | growth inhibition [9] -15.2% | growth inhibition [10] -19.7% | viability increase [11] -0.61% | viability [12] 105% | viability [13] 99.1% | inhibition [14] 1.52% | RAM network inhibition [15] 6.36%
92.3%: viability [6, 16]

Cc1c(NC(=O)c2noc3c2CCc2ccccc2-3)c(=O)n(-c2ccccc2)n1C
95.5%: viability [1]
inactive: Her2 level [2] 97.5% | viability [3] 95.5% | viability [4] 102% | viability [5] 99.7% | differential viability (reversal) ([6]; H69AR cells + 2 uM doxorubicin) -5.54% | inhibition [7] -5.73% | inhibition [8] -7.21% | growth inhibition [9] -3.5% | growth inhibition [10] 6.45% | viability increase [11] -0.3% | viability [12] 101% | viability [13] 102% | inhibition [14] 1.05% | RAM network inhibition [15] 4.92%
99.7%: viability [6, 17]
105%: viability [6, 16]

O=C(CCn1c(=O)oc2ccccc21)NCCN1CCOCC1
89.6%: viability [6, 16]
104%: viability [1]
inactive: Her2 level [2] 120% | viability [3] 104% | viability [4] 93.4% | viability [5] 85.9% | differential viability (reversal) ([6]; H69AR cells + 2 uM doxorubicin) -3.67% | inhibition [7] 0.8% | inhibition [8] -6.5% | growth inhibition [9] -9.38% | growth inhibition [10] -6.78% | viability increase [11] -1.28% | viability [12] 107% | viability [13] 101% | inhibition [14] 2.63% | RAM network inhibition [15] 4.16%
85.9%: viability [6, 17]

COc1cc(C2N3CC4(C)CN2CC(C)(C3)C4)ccc1O (stereo not given)
104%: viability [6, 17]
inactive: Her2 level [2] 123% | viability [3] 94% | viability [4] 105% | viability [5] 104% | differential viability (reversal) ([6]; H69AR cells + 2 uM doxorubicin) 11.5% | inhibition [7] -0.51% | inhibition [8] -2% | growth inhibition [9] -5.33% | growth inhibition [10] 1.65% | viability increase [11] 0.39% | viability [12] 104% | viability [13] 98% | inhibition [14] 1.72% | RAM network inhibition [15] 0.39%
94%: viability [1]
92.3%: viability [6, 16]

Cc1ccccc1OCc1nnc2n1CC(C)S2 (stereo not given)
99%: viability [1]
inactive: Her2 level [2] 95% | viability [3] 99% | viability [4] 88.6% | viability [5] 92.3% | differential viability (reversal) ([6]; H69AR cells + 2 uM doxorubicin) 1.37% | inhibition [7] -4.27% | inhibition [8] -2% | growth inhibition [9] 3.34% | growth inhibition [10] 16.6% | viability increase [11] 0.12% | viability [12] 97.8% | viability [13] 95.3% | inhibition [14] 0.795% | RAM network inhibition [15] -0.06%
90.9%: viability [6, 16]
92.3%: viability [6, 17]
